Experimental data from PubChem BioAssay (Tox21).
A number with no mark means an inactive call. Records with an inconclusive call do not appear. Entries that show only a call come without a potency. Calls of active or inactive are those of the source. Unless noted, the call rests on the fitted dose curve.

Legend:
[1] = Nuclear factor erythroid 2-related factor 2/antioxidant responsive element (Nrf2/ARE) small molecule agonists: qHTS cell viability counter screen in human keratinocytes (AID 1919968; active means well fitted curve in the direction sought with a large enough effect in the repeat runs; an effect the other way counts as inactive or inconclusive; further: nearly all actives have a fitted effect of over 55% in size; further: potency means the concentration at half of the fitted maximal effect)
In short: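 Fluorescence read-out from CellTiter-Fluor after 1 h at 37 C. Wells held HaCaT-derived ARE-luciferase reporter cells (1,500/well) treated 23 h with DMSO-dissolved compounds. Run in the same wells as the luciferase agonist read.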

[2] = target: Gonadotropin-releasing hormone receptor (Homo sapiens) (UniProt P30968); assay: Human gonadotropin-releasing hormone receptor (GnRHR) small molecule agonists, calcium flux assay in GnRHR-HEK293 cells (AID 1920063); further: nearly all actives have a fitted effect of over 35% in size; further: potency means the concentration at half of the fitted maximal effect
Sequence of Gonadotropin-releasing hormone receptor (Homo sapiens) (P30968 whole entry, looked up): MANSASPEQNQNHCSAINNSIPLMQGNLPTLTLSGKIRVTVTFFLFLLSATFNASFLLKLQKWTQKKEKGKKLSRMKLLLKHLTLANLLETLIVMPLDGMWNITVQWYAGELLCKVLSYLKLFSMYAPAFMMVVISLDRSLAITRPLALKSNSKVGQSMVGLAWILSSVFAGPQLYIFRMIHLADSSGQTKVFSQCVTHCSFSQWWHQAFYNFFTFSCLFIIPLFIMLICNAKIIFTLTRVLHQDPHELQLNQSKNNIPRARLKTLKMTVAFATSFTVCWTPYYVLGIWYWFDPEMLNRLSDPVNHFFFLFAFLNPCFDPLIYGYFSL
In short: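 Calcium-dye fluorescence, Ex/Em=480/540, recorded every 1 sec over 3 min after compound addition to GnRHR-HEK293 cells. Cells had been seeded 18 hours earlier and dye-loaded for 1 hour at 37 C. Fifteen concentrations, triplicates.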

[3] = target: KiSS-1 receptor (Homo sapiens) (UniProt Q969F8); assay: Human kisspeptin (KISS1R) small molecule agonists, calcium flux assay in KISS1R-HEK293 cells (AID 1920064; active means well fitted curve in the direction sought with a large enough effect in the repeat runs; an effect the other way counts as inactive or inconclusive)
Sequence of KiSS-1 receptor (Homo sapiens) (Q969F8 whole entry, looked up): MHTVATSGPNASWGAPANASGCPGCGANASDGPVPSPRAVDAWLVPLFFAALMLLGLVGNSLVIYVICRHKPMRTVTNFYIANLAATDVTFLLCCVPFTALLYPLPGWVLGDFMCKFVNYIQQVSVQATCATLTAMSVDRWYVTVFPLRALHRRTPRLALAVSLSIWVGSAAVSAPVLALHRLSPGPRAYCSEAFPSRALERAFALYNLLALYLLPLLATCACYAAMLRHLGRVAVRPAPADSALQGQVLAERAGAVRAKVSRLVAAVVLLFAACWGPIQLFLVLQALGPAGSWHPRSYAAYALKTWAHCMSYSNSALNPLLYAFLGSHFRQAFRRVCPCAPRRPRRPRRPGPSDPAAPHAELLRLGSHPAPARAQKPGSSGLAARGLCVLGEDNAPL
In short: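 Calcium flux read-out: kinetic fluorescence at Ex/Em=480/540, 1 s intervals over 3 min, after pin-tool compound addition to dye-loaded KISS1R-HEK293 cells. Fifteen concentrations, triplicates.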

[4] = p53 small molecule agonists, cell-based qHTS assay with human liver microsomes (AID 1963577);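 further: p53 response element beta-lactamase reporter cells with liver microsomes plus NADPH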
In short: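 p53RE-bla cells; 5 h settle, 37 C/5% CO2; cpd + HLM 0.5 mg/mL + NADPH 0.5 mg/mL (final); 16 h 37 C; LiveBLAzer 2 h RT dark; fluorescence readout.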

[5] = p53 small molecule agonists, cell-based qHTS assay with rat liver microsomes (AID 1963578)
In short: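 Rat liver microsome activation: microsomes 0.5 mg/mL, NADPH 0.5 mg/mL final; p53RE-bla cells, 16 h 37 C; LiveBLAzer readout, 2 h RT dark.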

[6] = p53 small molecule agonists, cell-based qHTS assay with human liver microsomes: qHTS cell viability counter screen (AID 1963579); further: nearly all actives have a fitted effect of over 45% in size
In short: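 Luminescent CellTiter-Glo read-out, 30 min at room temperature, gauged cytotoxicity in p53RE-bla cells exposed 16 h at 37 C to DMSO-dissolved compounds with metabolic activation by human liver microsomes and NADPH, each 0.5 mg/mL final.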

[7] = p53 small molecule agonists, cell-based qHTS assay with rat liver microsomes: qHTS cell viability counter screen (AID 1963580); further: nearly all actives have a fitted effect of over 45% in size
In short: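 After the beta-lactamase ratio was read, CellTiter-Glo was added to the same wells and luminescence measured at 30 min; cells had been treated 16 h at 37 C with compounds, rat liver microsomes and NADPH (0.5 mg/mL final each).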

[8] = p53 small molecule agonists, cell-based qHTS assay: qHTS cell viability counter screen (AID 1963581); further: nearly all actives have a fitted effect of over 45% in size
In short: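 Cytotoxicity read-out: ATP-based luminescence (CellTiter-Glo, 30 min RT) measured in the same wells as the p53 reporter assay, HCT-116 p53RE-bla cells, 16 h compound exposure at 37 C.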

[9] = p53 small molecule agonists, cell-based qHTS assay (AID 1963582; active means well fitted activation curve with a large enough effect in the signal ratio in the repeat runs, not every such curve was filed as active; the % refers to the signal ratio)
In short: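 Fluorescence intensity read-out of a beta-lactamase reporter under a p53 response element. Cells were exposed to DMSO-dissolved compounds for 16 h at 37 C, then developed with FRET substrate for 2 h at RT.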

[10] = cAMP Responsive Elements (CRE) small molecule agonists, cell-based qHTS assay (AID 1963590)
In short: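 Beta-lactamase reporter readout: LiveBLAzer B/G FRET substrate, 2 h at room temperature, added after 3 h compound treatment of CRE-bla HEK 293T cells at 37 C/5% CO2.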

[11] = cAMP Responsive Elements (CRE) small molecule antagonists, cell-based qHTS assay (AID 1963591; active means well fitted inhibition curve with a large enough effect in the signal ratio in the repeat runs, not every such curve was filed as active; the % refers to the signal ratio)
In short: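 HEK293T CRE-bla; 18 h preincubation; compound pin-transfer; NKH477 0.25 uM final, 3 h, 37 C; LiveBLAzer FRET substrate 2 h RT.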

[12] = target: Beta-2 adrenergic receptor (Homo sapiens) (UniProt P07550); assay: Adrenergic beta2 receptor (ADRB2) small molecule antagonists, cell-based qHTS assay (AID 1963592); further: series mostly up to about 92 µM; nearly all actives have a fitted effect of over 50% in size
Sequence of Beta-2 adrenergic receptor (Homo sapiens) (P07550 whole entry, looked up): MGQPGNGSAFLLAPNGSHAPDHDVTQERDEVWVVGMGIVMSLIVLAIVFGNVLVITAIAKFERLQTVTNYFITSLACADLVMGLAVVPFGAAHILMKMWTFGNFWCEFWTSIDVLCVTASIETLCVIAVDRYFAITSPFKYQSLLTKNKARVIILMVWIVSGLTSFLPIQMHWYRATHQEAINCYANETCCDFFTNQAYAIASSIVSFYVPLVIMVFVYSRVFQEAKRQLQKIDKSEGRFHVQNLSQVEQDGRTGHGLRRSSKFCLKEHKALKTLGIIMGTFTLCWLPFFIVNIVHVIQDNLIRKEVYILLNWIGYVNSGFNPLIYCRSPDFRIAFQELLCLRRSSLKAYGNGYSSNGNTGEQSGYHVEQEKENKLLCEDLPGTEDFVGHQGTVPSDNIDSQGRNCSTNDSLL
In short: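 Assay format: CHO-ADRB2 cells, 18-20hr seeding at 37C/5% CO2, then compound plus 1nM isoproterenol agonist mix for 0.5hr RT. Homogeneous time-resolved fluorescence cAMP detection after 1hr, expressed as 665/615 nm ratio.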

[13] = target: D(2) dopamine receptor (Homo sapiens) (UniProt P14416); assay: Dopamine D2 receptor (DRD2) small molecule antagonists, cell-based qHTS assay (AID 1963595; active means well fitted inhibition curve with a large enough effect in the signal ratio in the repeat runs, with a control signal flat; the % refers to the signal ratio)
Sequence of D(2) dopamine receptor (Homo sapiens) (P14416 whole entry, looked up): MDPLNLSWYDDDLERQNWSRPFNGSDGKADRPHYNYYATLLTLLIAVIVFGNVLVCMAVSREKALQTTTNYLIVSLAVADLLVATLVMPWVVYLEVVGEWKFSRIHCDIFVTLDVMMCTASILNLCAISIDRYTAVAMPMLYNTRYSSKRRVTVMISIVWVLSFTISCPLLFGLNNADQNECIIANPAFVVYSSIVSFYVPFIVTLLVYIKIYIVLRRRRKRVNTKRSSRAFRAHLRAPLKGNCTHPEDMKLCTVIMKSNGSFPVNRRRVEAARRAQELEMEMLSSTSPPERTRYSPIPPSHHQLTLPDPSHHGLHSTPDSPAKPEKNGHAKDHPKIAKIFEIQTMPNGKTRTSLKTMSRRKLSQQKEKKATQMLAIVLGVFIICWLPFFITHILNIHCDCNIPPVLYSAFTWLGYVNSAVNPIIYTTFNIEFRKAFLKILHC
In short: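 Antagonism was scored as restored cAMP in HEK293-DRD2 cells. These cells were stimulated with 200 nM NKH477 and 12 nM quinpirole for 30 min at room temperature, in the presence of 0.1 mM Ro20-1724.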

[14] = G protein-coupled receptor (GPCR) small molecule agonists, calcium flux assay: HEK293 wild type cell line counter screen (AID 1920065)
In short: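 Agonist mode; 18 h seeding at 37 C, 1 h dye load at 37 C; compounds pinned from DMSO, ATP as positive control; kinetic fluorescence 480/540 nm, 3 min, 1 s reads; 15 concentrations, triplicate.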

[15] = target: 5-hydroxytryptamine receptor 2A (Homo sapiens) (UniProt P28223); assay: 5-hydroxytryptamine receptor 2A (HTR2A) small molecule antagonists, cell-based qHTS assay (AID 1963586); further: nearly all actives have a fitted effect of over 45% in size
Sequence of 5-hydroxytryptamine receptor 2A (Homo sapiens) (P28223 whole entry, looked up): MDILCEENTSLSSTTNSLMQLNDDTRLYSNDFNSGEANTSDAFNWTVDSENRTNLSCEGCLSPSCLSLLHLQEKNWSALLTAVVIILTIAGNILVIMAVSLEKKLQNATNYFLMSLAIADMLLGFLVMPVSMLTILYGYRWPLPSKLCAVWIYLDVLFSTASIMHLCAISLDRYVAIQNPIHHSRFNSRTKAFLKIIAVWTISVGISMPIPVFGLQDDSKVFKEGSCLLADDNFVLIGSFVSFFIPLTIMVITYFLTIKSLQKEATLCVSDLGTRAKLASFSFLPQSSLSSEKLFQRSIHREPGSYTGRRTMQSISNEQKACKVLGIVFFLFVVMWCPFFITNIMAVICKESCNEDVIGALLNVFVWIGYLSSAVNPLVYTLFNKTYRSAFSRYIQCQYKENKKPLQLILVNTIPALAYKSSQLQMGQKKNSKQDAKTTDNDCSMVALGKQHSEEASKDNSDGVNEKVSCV
In short: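 CHO cells stably expressing human HTR2A were plated for 18 h at 37 C, then loaded with calcium dye for 1 h. Compounds were preincubated 5 min at room temperature before DOI (4 nM solution) was added. Kinetic fluorescence was read for 3 min.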

[16] = target: 5-hydroxytryptamine receptor 2A (Homo sapiens) (UniProt P28223); assay: 5-hydroxytryptamine receptor 2A (HTR2A) small molecule agonists, cell-based qHTS assay (AID 1963587); further: nearly all actives have a fitted effect of over 30% in size
In short: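 CHO cells stably expressing human HTR2A, plated 18 h, loaded with calcium dye 1 h at 37 C. Agonist mode: compounds added and intracellular calcium fluorescence recorded kinetically for 2 min at 1 sec intervals.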

[17] = target: Muscarinic acetylcholine receptor M1 (Homo sapiens) (UniProt P11229); assay: Cholinergic receptor muscarinic 1 (CHRM1) small molecule antagonists, cell-based qHTS assay (AID 1963588); further: nearly all actives have a fitted effect of over 40% in size; further: potency means the concentration at half of the fitted maximal effect
Sequence of Muscarinic acetylcholine receptor M1 (Homo sapiens) (P11229 whole entry, looked up): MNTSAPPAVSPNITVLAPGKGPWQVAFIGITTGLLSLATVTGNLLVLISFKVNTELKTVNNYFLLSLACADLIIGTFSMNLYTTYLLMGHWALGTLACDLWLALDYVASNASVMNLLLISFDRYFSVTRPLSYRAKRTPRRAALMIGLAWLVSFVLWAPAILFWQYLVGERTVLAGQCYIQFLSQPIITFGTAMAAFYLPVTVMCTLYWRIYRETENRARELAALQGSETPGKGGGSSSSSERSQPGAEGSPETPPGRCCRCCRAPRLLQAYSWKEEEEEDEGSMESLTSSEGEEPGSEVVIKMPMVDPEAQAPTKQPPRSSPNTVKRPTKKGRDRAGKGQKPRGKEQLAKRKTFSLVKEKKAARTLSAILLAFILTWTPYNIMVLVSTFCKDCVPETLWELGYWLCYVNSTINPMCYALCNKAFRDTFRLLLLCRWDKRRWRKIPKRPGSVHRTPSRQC
In short: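 Compounds were tested at 15 concentrations in three independent runs. Dye-loaded CHRM1-CHO cells were exposed 5 min at room temperature before stimulation by acetylcholine added at 50nM. Intracellular calcium was read kinetically on FDSS for 3 min.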

[18] = target: Muscarinic acetylcholine receptor M1 (Homo sapiens) (UniProt P11229); assay: Cholinergic receptor muscarinic 1 (CHRM1) small molecule agonists, cell-based qHTS assay (AID 1963589); further: nearly all actives have a fitted effect of over 35% in size
In short: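 Calcium flux read-out: kinetic fluorescence at 1 sec intervals after pin-tool compound addition to dye-loaded CHRM1-CHO cells (human M1). Agonist mode; 15 concentrations tested in triplicate independent runs.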

[19] = target: Beta-2 adrenergic receptor (Homo sapiens) (UniProt P07550); assay: Adrenergic beta2 receptor (ADRB2) small molecule agonists, cell-based qHTS assay (AID 1963593);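 further: CHO cells stably overexpressing human ADRB2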
In short: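 CHO cells stably over-expressing ADRB2 were plated overnight at 37C, then dosed with compounds plus a stimulation mix containing 100uM IBMX and 25uM Ro-20-1724 for 0.5hr at room temperature. cAMP was measured by HTRF competition, 1hr.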

[20] = target: D(2) dopamine receptor (Homo sapiens) (UniProt P14416); assay: Dopamine D2 receptor (DRD2) small molecule agonists, cell-based qHTS assay (AID 1963594); further: nearly all actives have a fitted effect of over 35% in size; further: potency means the concentration at half of the fitted maximal effect
In short: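 HEK293 cells stably expressing human DRD2, pre-treated with PDE inhibitor Ro20-1724 (0.1 mM final) and compound 10 min at room temperature, then stimulated with NKH477 (200nM […]) for 30 min. cAMP read by HTRF (665/620 nm).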

Compound	Potency [1]	Potency [2]	Potency [3]	Potency [4]	Potency [5]	Potency [6]	Potency [7]	Potency [8]	Potency [9]	Potency [10]	Potency [11]	Potency [12]	Potency [13]	Potency [14]	Potency [15]	Potency [16]	Potency [17]	Potency [18]	Potency [19]	Potency [20]
CNCCC(Oc1ccc(C(F)(F)F)cc1)c1ccccc1 (centres undefined)	26.9 µM (active)	38.4 µM (active)	inactive	inactive	inactive	inactive	inactive	inactive	inactive	inactive	inactive	inactive	inactive	–	–	–	–	–	–	–
CCCCNc1ccc(C(=O)OCCN(CC)CC)cc1	inactive	inactive	inactive	–	–	–	inactive	inactive	–	inactive	inactive	inactive	inactive	inactive	inactive	inactive	3.26 µM (active)	inactive	inactive	inactive
CC(C)NCC(O)COc1ccc(CC(N)=O)cc1 (centres undefined)	inactive	inactive	inactive	–	–	–	–	inactive	inactive	–	inactive	–	inactive	inactive	–	–	–	–	–	–
CN(C)CC[C@@H](c1ccc(Cl)cc1)c1ccccn1	inactive	inactive	inactive	–	–	–	–	inactive	inactive	inactive	inactive	inactive	inactive	inactive	–	–	–	–	–	inactive
O=S1(=O)N=C(O)c2ccccc21	inactive	inactive	inactive	–	–	inactive	inactive	inactive	–	inactive	inactive	inactive	inactive	–	inactive	inactive	inactive	inactive	–	inactive
Cc1nc([N+](=O)[O-])cn1-c1ccc([N+](=O)[O-])cc1	inactive	inactive	inactive	–	–	inactive	inactive	inactive	–	inactive	inactive	inactive	inactive	–	inactive	inactive	inactive	inactive	inactive	inactive
CCOC(=O)COC(=O)c1cc(Oc2ccc(C(F)(F)F)cc2Cl)ccc1[N+](=O)[O-]	inactive	inactive	inactive	–	inactive	inactive	inactive	–	–	–	–	–	–	–	inactive	inactive	inactive	inactive	–	inactive
C=C(C)C(=O)OCCOCCOCCOCCOC(=O)C(=C)C	inactive	inactive	inactive	inactive	inactive	inactive	–	inactive	inactive	–	–	inactive	–	–	inactive	–	inactive	inactive	inactive	inactive
O=C(O)c1ccc(-n2nc(-c3ccccc3O)nc2-c2ccccc2O)cc1	inactive	inactive	inactive	–	inactive	inactive	inactive	inactive	inactive	–	–	inactive	inactive	–	inactive	inactive	inactive	inactive	–	11.2 µM (active)
